According to PubChem BioAssay (NCATS):
Inconclusive results are not listed. The source made the active and inactive calls. Calls follow the shape of the dose curve; as a rule, active = well fitted cell-killing curve with a large enough effect; inconclusive = small, poorly fitted or top-dose-only effect, or effect the other way; inactive = flat fitted curve, though single readings scatter. Where a SMILES comes first, the peptide text is derived from it. [ ]: non-standard residue; d: D form. Ala(indol-2-yl) = N[C@@H](Cc1cc2ccccc2[nH]1)C(=O)O; Aib = CC(C)(N)C(=O)O

What follows are compounds tested on Tov-21-G (assay: Primary qHTS to identify gynecologic anti-cancer compounds using libraries of approved drugs and bioactive compounds (AID 1345084; also: nearly all actives have a fitted effect of over 55% in size)). Details: Gynecologic cancer cell panel viability, ATPlite luminescence, 48 h; series mostly up to 57.5 µM.
In short: (§1)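 Luminescence from the ATPlite ATP-monitoring reagent indicates viable cell number; lower signal means cytotoxicity. Cells received compound 16 h after seeding and were exposed for 48 h across five concentrations.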
% is scaled to controls: 0 for no effect and ±100 for the full control effect; potency is read from the fitted curve at half-maximal effect.

Row | SMILES | Potency
1 | CC(=O)OC[C@]12C[C@H](O)C(C)=C[C@H]1O[C@@H]1[C@H](O)[C@@H](OC(C)=O)[C@@]2(C)[C@]12CO2 | 178 nM (active)
2 | CO[C@H]1[C@H](O)[C@H](O[C@H]2CC[C@]3(C=O)C4CC[C@]5(C)[C@H](C6=CC(=O)OC6)CC[C@]5(O)C4CC[C@@H]3C2)O[C@@H](C)[C@@H]1O (stereo partly specified) | 31.6 nM (active)
3 | C[C@H]1O[C@@H](n2cnc3c(N)ncnc32)C[C@@H]1O | inactive
4 | CO[C@H]1[C@@H](O)[C@@H](C)O[C@@H](O[C@@H]2C=C3C(OC(C)=O)CC4(O)C(CC[C@]5(C)[C@@H](C6=CC(=O)OC6)CC[C@]45O)[C@@]3(C)CC2)[C@@H]1O (stereo partly specified) | 282 nM (active)
5 | CN(C)c1cc2c(cc1Sc1nc3c(N)nccc3n1CCNCC(C)(C)C)OCO2 | 1410 nM (active)

The compounds below were run on Tov112D in the same assay as above. Details: Gynecologic cancer cell panel viability, ATPlite luminescence, 48 h; series mostly up to 57.5 µM.
In short: as §1

Row | SMILES | Potency | activity change, negative = cytotoxicity
6 | CCC(C)/C=C(C)/C=C/C1=CC2=C(Cl)C(=O)C(C)(OC(C)=O)C(=O)C2=CO1 (stereo unspecified) | inactive | –
7 | COC1CC(O[C@H]2CC[C@]3(C)C4CC[C@]5(C)[C@@H](C6=CC(=O)OC6)[C@@H](OC(C)=O)C[C@]5(O)C4CC[C@@H]3C2)OC(C)C1O (stereo partly specified) | 251 nM (active) | –
8 | C[C@H]1O[C@@H](O[C@H]2CC[C@]3(C=O)C4CC[C@]5(C)[C@@H](C6=CC(=O)OC6)CC[C@]5(O)[C@@H]4CC[C@]3(O)C2)C[C@@H](O)[C@@H]1O (stereo partly specified) | 25.1 nM (active) | –
9 | C=C1[C@@H](C)[C@H]2[C@H](Cc3ccccc3)NC(=O)[C@]23OC(=O)/C=C/C(=O)CCC[C@@H](C)C/C=C/[C@H]3[C@@H]1O | 15800 nM (active) | –
10 | CC(C)(C)[C@]1(O)C[C@@H]2OC(=O)C[C@@]23C(=O)O[C@@H]2OC(=O)[C@@H](O)[C@]213 | inactive | –
11 | C[C@H]1C/C=C/[C@H]2[C@@H]3O[C@]3(C)[C@@H](C)[C@H]3[C@H](Cc4ccccc4)NC(=O)[C@]32OC(=O)O/C=C/[C@@](C)(O)C1=O | 3160 nM (active) | –
12 | CNC(=O)c1cc(C#N)cc(C)c1NC(=O)c1cc(Br)nn1-c1ncccc1Cl | inactive | –
13 | OCc1nnc2n1-c1ccc(Cl)cc1C(c1ccccc1Cl)=NC2 | inactive | –
14 | CN[C@@H]1C[C@H]2O[C@@](C)([C@@H]1OC)n1c3ccccc3c3c4c(c5c6ccccc6n2c5c31)C(=O)NC4 | 891 nM (active) | –
15 | COC1CC(O[C@H]2CC[C@]3(C=O)C4CC[C@]5(C)[C@@H](C6=CC(=O)OC6)CC[C@]5(O)[C@@H]4CC[C@@H]3C2)OC(C)C1O[C@@H]1O[C@H](CO)[C@@H](O[C@@H]2O[C@H](CO)[C@@H](O)[C@H](O)[C@H]2O)[C@H](O)[C@H]1O (stereo partly specified) | 112 nM (active) | –
16 | CC[C@@H]1C[C@H]2CC[C@H](O2)[C@H](C)C(=O)O[C@@H](C)C[C@@H]2CC[C@@H](O2)[C@@H](C)C(=O)O[C@H](CC)C[C@H]2CC[C@H](O2)[C@H](C)C(=O)O[C@@H](C)C[C@@H]2CC[C@@H](O2)[C@@H](C)C(=O)O1 | 562 nM (active) | –
17 | CO[C@@H]1C[C@H](O[C@H]2CC[C@@]3(C)C(CCC4C3CC[C@]3(C)[C@@H](C5=CC(=O)OC5)[C@@H](OC(C)=O)CC43O)C2)O[C@H](C)[C@@H]1O[C@H]1O[C@H](CO[C@@H]2O[C@H](CO)[C@@H](O)[C@H](O)[C@H]2O)[C@@H](O)[C@H](O)[C@H]1O (stereo partly specified) | 316 nM (active) | –
18 | CO[C@H]1C[C@H](O[C@H]2CC[C@@]3(C)C(=CCC4C3CC[C@]3(C)[C@@H](C5=CC(=O)OC5)CC[C@]43O)C2)O[C@@H](C)[C@@H]1O[C@@H]1O[C@H](CO[C@@H]2O[C@H](CO)[C@@H](O)[C@H](O)[C@H]2O)[C@@H](O)[C@H](O)[C@H]1O (stereo partly specified) | – | -28.4% [at 11.6 µM] (inactive)
19 | C=C1[C@@H](C)[C@H]2[C@H](Cc3ccccc3)NC(=O)[C@]23[C@H](OC(C)=O)/C=C/[C@](C)(O)C(=O)[C@@H](C)C/C=C/[C@H]3[C@@H]1O | inactive | –
20 | c1cncc(OC[C@@H]2CCN2)c1 | inactive | –
21 | CC(=O)OC[C@]12C[C@H](OC(=O)CC(C)C)C(C)=C[C@H]1O[C@@H]1[C@H](O)C[C@@]2(C)[C@]12CO2 | 2240 nM (active) | –

Row | SMILES | Potency | activity change, negative = cytotoxicity
22 | C[N@@+]1(CC2CC2)CC[C@]23c4c5ccc(O)c4O[C@H]2C(=O)CC[C@@]3(O)[C@H]1C5 | inactive | –
23 | COc1ccc2c3c([nH]c2c1)C(C=C(C)C)N1C(=O)C2CCCN2C(=O)C1C3 (stereo unspecified) | inactive | –
24 | CC(=O)OC[C@]12C[C@H](OC(=O)CC(C)C)C(C)=C[C@H]1O[C@@H]1[C@H](O)[C@@H](O)[C@@]2(C)[C@]12CO2 | 316 nM (active) | –
25 | CC(C)(NC(=O)[C@@H](N)Cc1ccc(O)cc1)C(=O)N[C@@H](Cc1cc2ccccc2[nH]1)C(=O)N[C@@H](Cc1ccccc1)C(=O)O (H-Y[Aib][Ala(indol-2-yl)]F-OH) | – | -10.9% [at 11.6 µM] (inactive)
26 | CC[C@H]1C2CC3[C@@H]4N(C)c5ccccc5[C@]45C[C@@H]([C@H]2[C@H]5O)N3[C@@H]1O | inactive | –
27 | CC(=O)OC[C@]12C[C@H](OC(=O)CC(C)C)C(C)=C[C@H]1O[C@@H]1[C@H](O)[C@@H](OC(C)=O)[C@@]2(C)[C@@]12CO2 | 224 nM (active) | –
28 | C=C(CO)C(=O)O[C@H]1CC(=C)[C@@H]2C[C@H](O)C(=C)[C@@H]2[C@H]2OC(=O)C(=C)[C@@H]21 | inactive | –
29 | CC1CCCC(=O)CCC/C=C/c2cc(O)cc(O)c2C(=O)O1 (stereo unspecified) | inactive | –
30 | O=C(OC[C@H]1O[C@@H](Oc2ccc(O)cc2CO)[C@H](O)[C@@H](O)[C@@H]1O)c1ccccc1 | inactive | –
31 | CC[C@@]1(O)C(=O)OCc2c1cc1n(c2=O)Cc2cc3c(OC)cccc3nc2-1 | 224 nM (active) | –
32 | CC(=O)OC[C@]12C[C@H](O)C(C)=C[C@H]1O[C@@H]1[C@H](O)[C@@H](O)[C@@]2(C)[C@]12CO2 | 10000 nM (active) | –
33 | CC(=O)OC[C@]12C[C@H](O)C(C)=C[C@H]1O[C@@H]1[C@H](O)[C@@H](OC(C)=O)[C@@]2(C)[C@]12CO2 | 100 nM (active) | –
34 | C[C@H]1O[C@@H](n2cnc3c(N)ncnc32)C[C@@H]1O | inactive | –
35 | CO[C@H]1[C@@H](O)[C@@H](C)O[C@@H](O[C@@H]2C=C3C(OC(C)=O)CC4(O)C(CC[C@]5(C)[C@@H](C6=CC(=O)OC6)CC[C@]45O)[C@@]3(C)CC2)[C@@H]1O (stereo partly specified) | 100 nM (active) | –
36 | CN(C)c1cc2c(cc1Sc1nc3c(N)nccc3n1CCNCC(C)(C)C)OCO2 | inactive | –
